We go through 34 compounds from PubChem BioAssay (NCATS).

Inconclusive results are not listed. Where a call stands in place of a potency, no number is given. Calls of active or inactive are those of the source. Unless noted, the call rests on the fitted dose curve; in most records, active means well fitted curve in either direction with a large enough effect (not every such curve was filed as active); inconclusive means small, poorly fitted or top-dose-only effect, or another doubt; inactive means flat fitted curve, though single readings scatter.

Glucocorticoid receptor (Homo sapiens), sequence (P04150 whole entry, looked up, the tested form may be a part): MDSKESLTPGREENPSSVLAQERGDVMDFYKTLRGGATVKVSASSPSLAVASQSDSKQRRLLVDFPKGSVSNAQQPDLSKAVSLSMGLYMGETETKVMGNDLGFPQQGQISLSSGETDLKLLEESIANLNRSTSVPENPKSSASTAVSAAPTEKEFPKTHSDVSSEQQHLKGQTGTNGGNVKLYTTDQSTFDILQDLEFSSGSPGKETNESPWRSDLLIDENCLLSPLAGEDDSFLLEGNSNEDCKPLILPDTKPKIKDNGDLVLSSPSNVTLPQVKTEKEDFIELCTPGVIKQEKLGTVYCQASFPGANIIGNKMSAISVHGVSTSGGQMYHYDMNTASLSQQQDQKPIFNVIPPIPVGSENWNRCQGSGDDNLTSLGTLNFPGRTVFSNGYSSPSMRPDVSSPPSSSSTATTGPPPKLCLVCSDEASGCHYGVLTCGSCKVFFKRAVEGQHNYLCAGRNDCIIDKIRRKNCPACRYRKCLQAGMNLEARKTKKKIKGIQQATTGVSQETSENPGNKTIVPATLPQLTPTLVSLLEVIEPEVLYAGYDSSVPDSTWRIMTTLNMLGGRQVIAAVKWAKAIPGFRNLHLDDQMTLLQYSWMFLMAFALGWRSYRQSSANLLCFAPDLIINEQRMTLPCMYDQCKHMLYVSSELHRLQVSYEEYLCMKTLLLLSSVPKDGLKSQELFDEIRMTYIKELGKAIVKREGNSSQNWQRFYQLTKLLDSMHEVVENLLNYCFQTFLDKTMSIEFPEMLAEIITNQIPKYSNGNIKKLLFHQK

The first assay has as its target Glucocorticoid receptor (Homo sapiens) (UniProt P04150). Put plainly: GR-EFC Redistribution (AID 451; calls by dose curve; further: potency means the concentration at half of the fitted maximal effect). Particulars: CHO-K1 GR-EFC translocation, beta-gal luminescence, 2 h. The gist of the method: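 CHO-K1 cells expressing nuclear EA and GR-ED fragments of b-gal; compounds titrated up to 46 uM final, 2 h at 37 C. GR nuclear translocation read as complemented b-gal luminescence after 1 h RT detection.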
Consider `O=c1c(-c2cccc(F)c2)nc2cncnc2n1Cc1ccc(F)cc1`, for which the Potency was > 46 µM (inactive).

Take `COc1ccccc1CNc1ncnc2ccc(-c3cccc(NS(C)(=O)=O)c3)cc12`: the Potency is > 46 µM (inactive).

As to `COc1ccc(CNc2ncncc2-c2ccccc2OC)c(OC)c1`, the Potency is > 46 µM (inactive).

`COCCn1c(=O)c(-c2cccs2)nc2cnc(Oc3ccccc3)nc21`: the Potency is > 46 µM (inactive).

As for `CN(C)c1ncnc2ccc(-c3cccc(NS(C)(=O)=O)c3)cc12`, the Potency was > 46 µM (inactive).

For `COc1ccc(Oc2ncc3nc(-c4ccc(F)cc4)c(=O)n(C[C@H]4CCCO4)c3n2)cc1`, the Potency is > 46 µM (inactive).

`CN(C)c1ncc2nc(CCc3ccccc3)c(=O)n(CCC#N)c2n1`: the Potency is > 46 µM (inactive).

For the compound `CN(C)c1ncc2nc(CCc3ccccc3)c(=O)n(CCc3ccccc3)c2n1`, the Potency is > 46 µM (inactive).

In the case of `COc1ccc(CNc2cc(-c3cccc(NS(C)(=O)=O)c3)ncn2)c(OC)c1`, the Potency is > 46 µM (inactive).

As to `CCNc1ncc2nc(CCc3ccccc3)c(=O)n(Cc3cccc(OC)c3)c2n1`, the Potency is > 46 µM (inactive).

As to `COCCn1c(=O)c(-c2cc(F)cc(F)c2)nc2cnc(N3CCN(C)CC3)nc21`, the Potency is > 46 µM (inactive).

In the case of `COc1ccccc1CNc1cc(-c2ccccc2CN(C)C)ncn1`, the Potency is > 46 µM (inactive).

`CN(Cc1ccco1)c1nc(-c2ccccc2C(F)(F)F)nc2ccccc12`: the Potency was > 46 µM (inactive).

As to `O=c1c(CCc2ccccc2)nc2cnc(N3CCOCC3)nc2n1-c1ccccc1`, the Potency was > 46 µM (inactive).

With `O=c1c(CCc2ccccc2)nc2cnc(N3CCNCC3)nc2n1Cc1cccs1`, the Potency was > 46 µM (inactive).

For the compound `N#CCCn1c(=O)c(-c2cccc(C#N)c2)nc2cnc(Oc3cccc(Cl)c3)nc21`, the Potency is > 46 µM (inactive).

As for `Cn1cc(-c2nc3cnc(N4CCNCC4)nc3n(C3CC3)c2=O)c2ccccc21`, the Potency is > 46 µM (inactive).

Regarding `COc1ccccc1-c1ccc2ncnc(N3CCNCC3)c2c1`, the Potency was > 46 µM (inactive).

As to `COCCn1c(=O)c(-c2ccccc2)nc2cnc(Oc3cccc(Cl)c3)nc21`, the Potency was > 46 µM (inactive).

As to `COc1ccccc1-c1nccc(NCc2cccs2)n1`, the Potency was > 46 µM (inactive).

`Clc1ccccc1-c1nc(-n2ccnc2)c2ccccc2n1`: the Potency is > 46 µM (inactive).

Regarding `COc1ccc(-n2c(=O)c(CCc3ccccc3)nc3cnc(OC)nc32)cc1`, the Potency is > 46 µM (inactive).

In the case of `COc1ccc(Oc2ncc3nc(-c4cccc(C#N)c4)c(=O)n(Cc4cccc(OC)c4)c3n2)cc1`, the Potency is > 46 µM (inactive).

Turning to `N#Cc1cccc(-c2nc(NCCN3CCOCC3)c3ccccc3n2)c1`, the Potency was > 46 µM (inactive).

The next assay concerns the target Mitogen-activated protein kinase 10 (Mus musculus) (UniProt Q61831). Put plainly: JNK3 AlphaScreen Assay (AID 530).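 Further: kinase came from lysate of stimulated human HepG2 cells; signal reports phosphorylation of biotinylated GST-cJun 1-79 at Ser73 with 10 µM ATP.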 The note with it: JNK3 lysate, c-Jun phosphorylation; series mostly up to 57.1 µM. The gist of the method:
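HepG2 lysate (IL-1b/TNFa pre-activated) + biotin-GST-cJun 1-79 + anti-pSer73 cJun; cpd titration, 15 min RT; ATP 10 uM start; Tris pH 7.6, MgCl2, DTT, vanadate; beads in EDTA buffer; AlphaScreen.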
In general terms: Alpha assays give light when donor and acceptor beads are brought close together.
For `Cc1cccc(CNc2ncncc2-c2ccccc2CN(C)C)c1`, the Potency result is “inactive”.

Regarding `COc1ccc(Oc2ncc3nc(-c4cc(F)cc(F)c4)c(=O)n(C4CC4)c3n2)cc1`, the Potency result is “inactive”.

Consider `COc1ccccc1-c1nccc(N2CCN(C)CC2)n1`, for which the Potency result is “inactive”.

On to `Cc1nc2cnc(N3CCN(C)CC3)nc2n(CCc2ccccc2)c1=O`, for which the Potency result was “inactive”.

Consider `COc1cccc(-c2cncnc2NCCN2CCOCC2)c1`, for which the Potency result is “inactive”.

On to `CCNc1ncc2ncc(=O)n(Cc3ccc(F)cc3)c2n1`, for which the Potency result is “inactive”.

With `COc1cccc(Cn2c(=O)cnc3cnc(Nc4cccc(OC)c4)nc32)c1`, the Potency entry is “inactive”.

With `COc1cccc(-c2nc(NC3CC3)c3ccccc3n2)c1`, the Potency result was “inactive”.

For `COc1ccc2[nH]cc(CCNc3ncnc4ccc(-c5ccoc5)cc34)c2c1`, the Potency result was “inactive”.

On to `O=c1c(-c2cccc(F)c2)nc2cncnc2n1Cc1ccc(F)cc1`, for which the Potency result is “inactive”.

As for `COc1ccccc1CNc1ncnc2ccc(-c3cccc(NS(C)(=O)=O)c3)cc12`, the Potency result is “inactive”.

In the case of `COc1ccc(CNc2ncncc2-c2ccccc2OC)c(OC)c1`, the Potency entry was “inactive”.

With `CN(C)c1ncnc2ccc(-c3cccc(NS(C)(=O)=O)c3)cc12`, the Potency result is “inactive”.

Consider `COc1ccc(Oc2ncc3nc(-c4ccc(F)cc4)c(=O)n(C[C@H]4CCCO4)c3n2)cc1`, for which the Potency result is “inactive”.

For the compound `COc1ccc(CNc2cc(-c3cccc(NS(C)(=O)=O)c3)ncn2)c(OC)c1`, the Potency entry is “inactive”.

In the case of `O=c1c(CCc2ccccc2)nc2cnc(Nc3ccccc3)nc2n1C[C@H]1CCCO1`, the Potency result is “inactive”.

In the case of `CCNc1ncc2nc(CCc3ccccc3)c(=O)n(Cc3cccc(OC)c3)c2n1`, the Potency entry was “inactive”.

Consider `COCCn1c(=O)c(-c2cc(F)cc(F)c2)nc2cnc(N3CCN(C)CC3)nc21`, for which the Potency result is “inactive”.

As to `COc1ccccc1CNc1cc(-c2ccccc2CN(C)C)ncn1`, the Potency entry is “inactive”.

On to `CN(Cc1ccco1)c1nc(-c2ccccc2C(F)(F)F)nc2ccccc12`, for which the Potency result is “inactive”.

For `O=c1c(CCc2ccccc2)nc2cnc(N3CCOCC3)nc2n1-c1ccccc1`, the Potency entry was “inactive”.

`O=c1c(CCc2ccccc2)nc2cnc(N3CCNCC3)nc2n1Cc1cccs1`: the Potency entry is “inactive”.

As to `COc1ccccc1-c1ccc2ncnc(N3CCNCC3)c2c1`, the Potency result was “inactive”.

`COCCn1c(=O)c(-c2ccccc2)nc2cnc(Oc3cccc(Cl)c3)nc21`: the Potency entry is “inactive”.

As to `Clc1ccccc1-c1nc(-n2ccnc2)c2ccccc2n1`, the Potency entry is “inactive”.

`COc1ccc(-n2c(=O)c(CCc3ccccc3)nc3cnc(OC)nc32)cc1`: the Potency entry was “inactive”.

As for `N#Cc1cccc(-c2nc(NCCN3CCOCC3)c3ccccc3n2)c1`, the Potency entry is “inactive”.
